Screening data as filed in PubChem BioAssay.
A selection: hits, their analogues and other compounds. The true share with any hit is near 17%.
TDP1 block: blocks human tyrosyl-DNA phosphodiesterase 1. Potency, µM (top dose mostly 130 µM), most hits filed as inhibitors. Q9NUW8. 350,000 tested, 0.28% active. recombinant TDP1, AlphaScreen DNA substrate cleavage; further: nearly all actives have a fitted effect of over 40% in size
Target sequence (Q9NUW8 whole entry, looked up): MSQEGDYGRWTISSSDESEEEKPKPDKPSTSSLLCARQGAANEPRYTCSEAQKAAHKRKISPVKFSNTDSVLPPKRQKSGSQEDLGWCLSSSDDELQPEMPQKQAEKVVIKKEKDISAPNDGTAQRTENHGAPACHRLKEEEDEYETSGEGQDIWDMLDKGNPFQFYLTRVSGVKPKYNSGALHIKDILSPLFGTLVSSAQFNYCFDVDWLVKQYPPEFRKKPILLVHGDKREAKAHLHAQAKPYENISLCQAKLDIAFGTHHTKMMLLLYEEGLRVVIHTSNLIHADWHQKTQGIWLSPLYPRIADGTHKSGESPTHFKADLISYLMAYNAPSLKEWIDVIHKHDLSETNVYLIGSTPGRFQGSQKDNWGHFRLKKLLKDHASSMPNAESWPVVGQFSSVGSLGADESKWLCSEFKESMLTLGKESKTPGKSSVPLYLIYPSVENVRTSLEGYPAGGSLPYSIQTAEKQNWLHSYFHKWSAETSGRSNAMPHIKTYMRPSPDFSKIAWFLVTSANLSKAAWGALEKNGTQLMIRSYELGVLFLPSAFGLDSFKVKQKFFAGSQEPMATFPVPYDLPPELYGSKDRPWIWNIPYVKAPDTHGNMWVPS
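Compounds were preincubated with Tdp1 (1 nM final) for 15 min at room temperature before substrate (15 nM final) started a 5 min reaction; beads (10 ug/ml final) were then added for 10 min before AlphaScreen detection.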
DT40 TDP1 CPT: DT40-hTDP1 cell growth loss with CPT; chicken DT40 Tdp1-/-;hTDP1 cells + 20 nM CPT, ATP luminescence, 48 h; Potency, µM (series often up to 46.2 µM), usual class: inhibitors; 420,000 tested, 12% active; AID 686979; further: nearly all actives have a fitted effect of over 55% in size
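Chicken DT40 Tdp1-/- cells complemented with human TDP1, 400 cells/well, exposed to compounds plus 20 nM camptothecin for at least 48 h at 37 C; viability read as ATP content by CellTiter-Glo luminescence.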
TDP1 cell noCPT: qHTS for Inhibitors of human tyrosyl-DNA phosphodiesterase 1 (TDP1): qHTS in cells in absence of CPT; 420,000 tested, 15% active; DT40 Tdp1-/- hTDP1 cells, no CPT, ATP luminescence, 48 h; Potency, µM (series often up to 46.2 µM), most hits filed as inhibitors; further: nearly all actives have a fitted effect of over 55% in size
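A cellular qHTS used chicken DT40 cells lacking endogenous Tdp1 but carrying stably transfected human TDP1. Compounds were applied without camptothecin, and cell growth kinetics were judged by ATP-dependent luminescence after ≥48 hr.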
ClpP mod: qHTS Assay for Activators of ClpP. ATP-dependent Clp protease proteolytic subunit (Bacillus subtilis (strain 168)), P80244. purified B. subtilis ClpP, FRET peptide cleavage, 20 min. AID 651965, 2013. Potency, µM (highest dose often 57.5 µM). 340,000 tested, 1.9% active; active means well fitted falling curve with a large enough effect; inconclusive means small, poorly fitted or top-dose-only effect; inactive means no such curve, though single readings can be large or run the other way; further: the source files actives as falling curves though it sought activators and does not explain the sign; nearly all actives have a fitted effect of over 65% in size
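Purified B. subtilis ClpP, 10 microg/mL final in Tris/HCl pH8 with KCl, BSA, glycerol and Tween-20, cleaved an Abz/nitrotyrosine-quenched decapeptide. Fluorescence (ex 320, em 430) was read at 0 and 20 min at room temperature. Delta was normalized to 5.8 microM ADEP and DMSO/no-enzyme controls.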
Each line names hits and unclear results; the compound was inactive in the other large screens; ! = a repeat was not active. Unless noted, the call rests on the fitted dose curve; in most records, active means well fitted curve in the direction sought with a large enough effect; inconclusive means small, poorly fitted or top-dose-only effect, or another doubt; inactive means no such curve, though single readings can be large; an effect the other way counts as inactive or inconclusive.

CCOc1ccc(C(=O)N(CN2CCCC2=O)c2ccc(C)cc2)cc1	DT40 TDP1 CPT 8.2µM, TDP1 cell noCPT 23.1µM
c1ccc(-c2ccc(-c3nc(-c4cccnc4)no3)cc2)cc1	ClpP mod 14µM
COCCn1c(SCC(=O)c2c[nH]c3ccccc23)nc2cc(C(=O)NC(C)C)ccc2c1=O	DT40 TDP1 CPT inconclusive, TDP1 cell noCPT inconclusive, ClpP mod inconclusive
COc1ccc(OC)c(N(CC(=O)Nc2cccnc2)S(=O)(=O)c2ccc(C)cc2)c1	DT40 TDP1 CPT 16µM, TDP1 cell noCPT inconclusive
N#Cc1ccc(S(=O)(=O)N2CCN(c3nc(-c4ccccc4)nc4ccccc34)CC2)cc1	TDP1 cell noCPT inconclusive
COc1ccc(-c2cnc(C(O)c3ccc(CN4CCCCC4)cc3)[nH]2)cc1 (centres undefined)	none (no result: TDP1 block)
CCc1c(C)nc(SCc2ccccn2)[nH]c1=O	none
CCOc1ccc(-n2c(SCC(=O)N3CCCCCC3)nc3c([nH]c4ccccc43)c2=O)cc1	DT40 TDP1 CPT 21µM, TDP1 cell noCPT 23µM
CCOC(=O)c1ccc(OC(=O)c2cn(-c3cccc(OC)c3)c(=O)c3ccccc23)cc1	DT40 TDP1 CPT inconclusive, TDP1 cell noCPT inconclusive, ClpP mod inconclusive
CCOc1ccc(N(CC(=O)NCCSCc2ccco2)S(=O)(=O)c2ccc(F)cc2)cc1	DT40 TDP1 CPT inconclusive, TDP1 cell noCPT 21µM
CCOC(=O)c1cc(-c2ccccc2)n(CCCC(=O)Nc2ccccc2C)c1C	DT40 TDP1 CPT inconclusive, TDP1 cell noCPT 23µM
CC(C)c1nn2c(=O)cc(COC(=O)c3cccc(NC(=O)c4cccs4)c3)nc2s1	none
Cc1ccc(-c2ccc(CN3C(C(C)C)C(=O)N(Cc4cn(CC5CCCCC5)nn4)CCS3(=O)=O)cc2)cc1 (centres undefined)	DT40 TDP1 CPT 12µM, TDP1 cell noCPT 8.2µM (no result: TDP1 block)
COc1ccc(-c2oc(NC(=O)CSc3ncn[nH]3)c(C#N)c2-c2ccc(OC)cc2)cc1	DT40 TDP1 CPT 12.6µM, TDP1 cell noCPT inconclusive
CCOC(=O)C1(Cc2ccccc2)NC(c2ccccc2F)C2C(=O)N(CC)C(=O)C21 (centres undefined)	DT40 TDP1 CPT 23µM, TDP1 cell noCPT 7.3µM
CCCCCCC(=O)N1C/C=C\C(c2ccc(OC)cc2)N(Cc2ccc(F)cc2)C(=O)[C@H]1Cc1ccccc1 (some centres undefined)	DT40 TDP1 CPT 18µM, TDP1 cell noCPT 18µM
O=C(CC1C(=O)NCCN1Cc1c(F)cccc1Cl)NCc1ccccc1 (centres undefined)	none (no result: ClpP mod)
CCC1(C2=CCCCC2)C(=O)NC(=S)N=C1N (centres undefined)	none (no result: TDP1 block, ClpP mod)
CCNC(=S)N/N=C/c1cc(C)n(-c2ccc(Cl)cc2)c1C	DT40 TDP1 CPT 18.4µM, TDP1 cell noCPT 20.6µM
O=C(CSc1ncnc2sc3c(c12)CCCCC3)NCc1ccco1	DT40 TDP1 CPT 9.2µM, TDP1 cell noCPT 9.2µM
COCCN(C(=O)CCC(=O)Nc1cc(C)on1)C(C(=O)NC1CCCC1)c1ccc(C)cc1 (centres undefined)	DT40 TDP1 CPT inconclusive, TDP1 cell noCPT 0.326µM
CC(=O)c1cc(-c2ccccc2)n(CCC(=O)Nc2ccc(C(C)C)cc2)c1C	DT40 TDP1 CPT 8.2µM, TDP1 cell noCPT 5.8µM
Cc1cc(C)cc(NC(=O)C2CC(=O)N(c3ccccc3)C2)c1 (centres undefined)	TDP1 cell noCPT inconclusive
Cc1ccc(S(=O)(=O)N2CCN(c3ccnc4cc(Cl)ccc34)CC2)cc1C	DT40 TDP1 CPT inconclusive, TDP1 cell noCPT inconclusive (no result: ClpP mod)
CCCCn1c(SCC(=O)N(C)C)nnc1-c1ccncc1	none
Cc1cc(C(=O)Nc2ccc(Nc3ccccc3)cc2)ccc1[N+](=O)[O-]	DT40 TDP1 CPT 3.3µM, TDP1 cell noCPT 4.6µM (no result: TDP1 block)
COCCCNc1nc2c(c(=O)[nH]c(=O)n2C)n1CC(O)COc1ccc(Cl)cc1 (centres undefined)	none (no result: TDP1 block)
COc1ccc(C(=O)Nc2ccc(NC(=O)c3cccs3)cc2)cc1Cl	DT40 TDP1 CPT 15µM, TDP1 cell noCPT 18µM
CC1Cn2c(nc3sc4c(c3c2=O)CCC4)N1CCO (centres undefined)	ClpP mod 18µM
CC(=O)c1ccc(NC(=O)/C=C/c2ccc(C)cc2)cc1	none
O=C(O)CN(CC(=O)O)c1ccccc1OCCOc1ccccc1N(CC(=O)O)CC(=O)O	none (no result: DT40 TDP1 CPT, TDP1 cell noCPT, ClpP mod)
O=C(NNS(=O)(=O)c1ccc(Cl)cc1)c1cccc(S(=O)(=O)N2CCOCC2)c1	none (no result: TDP1 block)
N#Cc1c(N)n(Cc2ccccc2)c(=O)c2cc([N+](=O)[O-])ccc12	DT40 TDP1 CPT 16µM, TDP1 cell noCPT 18µM (no result: TDP1 block)
CC1(C(=O)NS(=O)(=O)c2cccc(F)c2)CCN1C(=O)c1ccccc1 (centres undefined)	none (no result: TDP1 block)
Cc1c(O)nc(SCC(=O)Nc2ccc(Cl)cc2Cl)n(-c2ccc(F)cc2)c1=O	none
CN(c1nccc(=O)[nH]1)C1CCN(c2nc3ccccc3n2Cc2ccc(F)cc2)CC1	TDP1 cell noCPT inconclusive (no result: TDP1 block, ClpP mod)
Fc1cnc(N2CCN(c3ccccc3)CC2)nc1N1CCN(c2ccccc2)CC1	DT40 TDP1 CPT inconclusive, ClpP mod 31.6µM
Cc1ccnc(NC(=O)CN(C)S(=O)(=O)c2cccc3nsnc23)c1	DT40 TDP1 CPT inconclusive, TDP1 cell noCPT 7.3µM
CCc1noc(C)c1C(=O)Oc1ccc(N(C)S(=O)(=O)c2ccccc2)cc1	DT40 TDP1 CPT 23µM, TDP1 cell noCPT 16µM (no result: TDP1 block)
CC(=O)c1c(C(C)=O)c(C)n(-c2nc(-c3ccccc3)c(C)s2)c1C	DT40 TDP1 CPT inconclusive, TDP1 cell noCPT 13µM
O=c1c2c3c(sc2n2cnnc2n1Cc1ccccc1)CN(Cc1ccccc1)CC3	DT40 TDP1 CPT 16µM, TDP1 cell noCPT 15µM
COc1ccc(C(=O)NC(=S)Nc2ccccc2N2CCOCC2)cc1[N+](=O)[O-]	DT40 TDP1 CPT 16µM, TDP1 cell noCPT 16µM
Fc1cccc(-c2nc(-c3ccncc3)no2)c1	none
O=C(O)[C@H](Cc1c[nH]c2ccccc12)N1C(=O)C2=CCCC=C2C1=O	none (no result: DT40 TDP1 CPT, TDP1 cell noCPT, ClpP mod)
CCCSc1ccc([C@@H]2[C@@H]3C(=O)N(CC)C(=O)[C@@H]3[C@]3(C(=O)OC)CCCCN23)cc1OC	DT40 TDP1 CPT 16µM, TDP1 cell noCPT 23µM
COc1ccc2c(CNCc3ccc(C)o3)c(C(=O)O)n(Cc3ccccc3C)c2c1	DT40 TDP1 CPT 7.3µM, TDP1 cell noCPT 3.3µM
Cc1ccc(NC(=O)c2nc[nH]c2C(=O)N2CCN(C(=O)OC(C)(C)C)CC2)cc1	DT40 TDP1 CPT inconclusive, TDP1 cell noCPT inconclusive
COc1cccc(C2c3c(ncn(-c4ccncc4)c3=N)Oc3ccc4ccccc4c32)c1 (centres undefined)	none (no result: DT40 TDP1 CPT, TDP1 cell noCPT, ClpP mod)
